Test results from PubChem BioAssay (Tox21).
Results filed as inconclusive are left out. A number with no mark means an inactive call. Active and inactive are the calls of the source. Calls follow the shape of the dose curve; as a rule, active = well fitted cell-killing curve with a large enough effect in the repeat runs; inconclusive = weak or mixed curves, or effect the other way; inactive = no such curve, though single readings can be large or run the other way.

Experiment: qHTS assay to identify small molecule antagonists of the progesterone receptor (PR) signaling pathway - cell viability counter screen (AID 1346798); also: nearly all actives have a fitted effect of over 50% in size
Settings: PR-UAS-bla HEK293T viability, CellTiter-Glo luminescence, 16 h; series mostly up to 42.5 µM; activity change, negative = cytotoxicity: at the top concentration
Description: National Center for Advancing Translational Sciences [NCATS]
NIH Chemical Genomics Center [NCGC]
U.S. Environmental Protection Agency [EPA]
National Institutes of Environmental Health Sciences [NIEHS]
National Toxicology Program [NTP]
U.S. Food and Drug Administration [FDA]
Progesterone receptor (PR), a nuclear hormone receptor, plays an important role in development, metabolic homeostasis and reproduction. It is activated by the steroid hormone progesterone. Endocrine disrupting chemicals (EDCs) and their interactions with steroid hormone receptors like PR causes disruption of normal endocrine function. To identify the compounds that inhibit PR signaling, a PR-UAS-bla GripTite cell line i.e. PR-UAS-bla HEK293T (Invitrogen, Carlsbad, CA, USA) containing a beta-lactamase reporter gene under the control of an UAS response element was used to screen Tox21 10K compound library. The cytotoxicity of the Tox21 compound library against the PR-bla cell line was tested in parallel by measuring the cell viability using CellTiter-Glo assay in the same wells.
Tox21 Assay Protocol Summary:
PR-UAS-bla HEK293T cells were dispensed at 3,000 cells/4 uL of assay medium containing 2% charcoal stripped FBS per well into black wall/clear-bottom 1536-well plates using a Multidrop Combi (ThermoFisher Scientific, Waltham, MA) dispenser. After the assay plates were incubated at a 37C and 5% CO2 for 4 hr, 23 nL of compounds dissolved in DMSO, positive controls or DMSO only was transferred to the assay plate by a Pintool station (Kalypsys, San Diego, CA), followed by addition of 1 uL of R5020 in assay medium using a Flying Reagent Dispenser (FRD, Aurora Discovery, San Diego, CA). The plates were incubated at 37C and 5% CO2 for 16 hr. Then 1 uL of LiveBLAzer B/G FRET substrate was added using a Flying Reagent Dispenser, the plates were incubated at room temperature for 2 hours, and fluorescence intensity was measured by an Envision plate reader (PerkinElmer, Shelton, CT). For cell viability readout that measures cytotoxicity, 4 uL/well of CellTiter-Glo reagent was added into the assay plates using a FRD. After 30 min incubation at room temperature, the luminescence intensity in the plates was measured using a ViewLux (PerkinElmer) plate reader.
% is scaled to controls: 0 for no effect and ±100 for the full control effect; potency is read from the fitted curve at half-maximal effect.

Row | SMILES | activity change, negative = cytotoxicity | Potency
1 | CCCOCCC | 10.5% [at 92.4 µM] | 
2 | CCN(CC)CCOc1ccc(Cc2ccccc2)cc1 | 0.0532% | 
3 | COc1ccccc1OCC(O)COC(N)=O (stereo not given) | 9.51% | 
4 | Oc1ccccc1F | 7.23% [at 92.4 µM] | 
5 | CCCC(CCC)(C(=O)OCC)C(=O)OCC | 3.22% | 
6 | CCN(CC)CCNC(=O)COc1ccc(Cl)cc1 | -23.8% | 
7 | O=C(Cl)c1cccc([N+](=O)[O-])c1 | 2.05% [at 92.4 µM] | 
8 | O=C(CC(=O)C(F)(F)F)c1ccccc1 | 13.8% [at 92.4 µM] | 
9 | ICCc1ccccc1 |  | 59.9 µM (active)
10 | Cc1ccc(C)c(N)c1 | -8.33% [at 92.4 µM] | 
11 | CCCCCCCCCCCCCCCCOP(=O)([O-])OCC[N+](C)(C)C | -0.705% | 
12 | CCCCN1C[C@H](O)[C@@H](O)[C@H](O)[C@H]1CO | 12.3% | 
13 | C[C@@H]1CN(c2c(F)c(N)c3c(=O)c(C(=O)O)cn(C4CC4)c3c2F)C[C@H](C)N1 | 14.3% [at 18.9 µM] | 
14 | CC1=C2[C@H](/C=C(\C)C(=O)O)CC[C@@H](C)[C@H]2CC1 | 1.49% [at 92.4 µM] | 
15 | c1ccc(CN(CC2=NCCN2)c2ccccc2)cc1 | 11.4% | 
16 | O=[N+]([O-])c1nccn1CO[C@@H](CO)[C@H](O)CO | 1.02% | 
17 | COc1ccc2nc(NC(=O)Nc3ccccc3)sc2c1 | -28.1% | 
18 | CCCCNc1cc(C(=O)O)cc(S(N)(=O)=O)c1Oc1ccccc1 | 11.9% | 
19 | CC1=C(O)C(=O)OC1C (stereo not given) | 1.3% [at 92.4 µM] | 
20 | OCCN(CCO)c1ccccc1 | -2.58% [at 92.4 µM] | 

Row | SMILES | activity change, negative = cytotoxicity | Potency
21 | CC(C)Nc1nc(N)nc(Cl)n1 | -7.22% [at 92.4 µM] | 
22 | CS(=O)(=O)c1ccc([C@@H](O)[C@@H](CF)NC(=O)C(Cl)Cl)cc1 | 2.96% | 
23 | C=CC1CO1 (stereo not given) | 48.9% [at 92.4 µM] | 
24 | CCc1nnc(NS(=O)(=O)c2ccc(N)cc2)s1 | 6.53% | 
25 | CC1(O)CSC(C)(O)CS1 (stereo not given) | -2.89% [at 92.4 µM] | 
26 | CCc1cc(Cl)c(OC)c(C(=O)NC[C@@H]2CCCN2CC)c1O | -22.4% | 
27 | C=CC(C)(O)CC/C=C(\C)CCC=C(C)C (stereo not given) | 6.09% [at 92.4 µM] | 
28 | FC(F)(F)c1ccccc1 | -6.09% [at 92.4 µM] | 
29 | CCOC(=O)CS | 20.2% [at 92.4 µM] | 
30 | Cc1nc(N)nc(N)c1-c1ccc(Cl)c(Cl)c1 | -15.4% | 
31 | Cc1cccc(C)c1NC(=O)CN1CCCCCC1 | -8.95% | 
32 | CCOc1ccc(NS(=O)(=O)c2ccc(N)cc2)nn1 | 0.156% | 
33 | OCC(CBr)(CBr)CBr | -1.35% [at 92.4 µM] | 
34 | CCC/C=C/CO | -0.472% [at 92.4 µM] | 
35 | COc1cc(N)c(Cl)cc1C(=O)NC1CCN(Cc2ccccc2)CC1 | -17.8% | 
36 | N#CSCC(=O)O | 3.91% | 
37 | Cc1cc(NS(=O)(=O)c2ccc(N)cc2)nc(C)n1 | -15.5% | 
38 | CCOc1ccc(NC(N)=O)cc1 | 4.2% [at 92.4 µM] | 
39 | CO[C@@]1(NC(=O)CSCC#N)C(=O)N2C(C(=O)O)=C(CSc3nnnn3C)CS[C@@H]21 | -6.88% | 
40 | N#Cc1ccc(C(c2ccc(C#N)cc2)n2cncn2)cc1 | -9.62% | 
